Screening data: PubChem BioAssay, National Center for Advancing Translational Sciences (NCATS)
Marburg entry inh – qHTS for inhibitors of binding or entry into cells for Marburg Virus | Marburg virus pseudotyped entry inhibition, cell reporter | Potency, µM (highest dose often 37.8 µM), usual class: inhibitors | hit rate 1.8% among 300,000; calls by dose curve; tested in HEK293 cells
AMA1 RON2 block – qHTS for Inhibitors of AMA1-RON; Towards Development of Antimalarial Drug Lead: Primary Screen; Plasmodium falciparum AMA1 (3D7) - RON2 peptide interaction; AlphaScreen AMA1-biotinylated RON2 peptide binding; Potency, µM (top dose mostly 58.2 µM), hits mostly inhibitors; hit rate 0.2% among 360,000; note: nearly all actives have a fitted effect of over 45% in size
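AMA1 (3D7) with his tag at 25 nM final met compounds first, then biotinylated RON2 peptide at 25 nM; detection used donor plus acceptor beads, 10 µg/mL apiece, read by AlphaScreen after 30 min at room temperature.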
AmpC detergent – qHTS Inhibitors of AmpC Beta-Lactamase (assay with detergent); AmpC hydrolysis of nitrocefin, absorbance 480 nm, 0.01% Triton; Potency, µM (series often up to 114 µM), hits mostly inhibitors; hit rate 0.041% among 370,000; P00811; note: nearly all actives have a fitted effect of over 25% in size
Target sequence (P00811 whole entry, looked up): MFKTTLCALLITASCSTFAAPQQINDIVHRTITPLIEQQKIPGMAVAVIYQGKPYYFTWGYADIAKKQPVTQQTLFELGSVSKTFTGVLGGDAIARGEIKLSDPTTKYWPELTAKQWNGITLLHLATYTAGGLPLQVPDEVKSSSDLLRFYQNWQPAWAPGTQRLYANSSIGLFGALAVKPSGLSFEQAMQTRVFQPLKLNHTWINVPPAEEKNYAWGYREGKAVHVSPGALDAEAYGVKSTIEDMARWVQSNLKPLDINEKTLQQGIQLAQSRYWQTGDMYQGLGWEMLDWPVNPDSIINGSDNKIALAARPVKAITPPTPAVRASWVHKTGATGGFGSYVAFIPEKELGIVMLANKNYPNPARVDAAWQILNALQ
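20 mM phosphate pH 7.0 + 0.01% (detergent screen) or 0.0001% Triton X-100; 5.3 nM AmpC reagent; cpd preinc 15 min RT; nitrocefin (800 uM stock) to start; A480 q20 s × 4 min; Activity was normalised to no-enzyme and no-compound control wells.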
AmpC inh no detg – qHTS Inhibitors of AmpC Beta-Lactamase (assay without detergent) | AmpC nitrocefin hydrolysis, absorbance 480 nm, 0.0001% Triton | Potency, µM (series often up to 57.1 µM), most hits filed as inhibitors | hit rate 0.52% among 330,000 | AID 485341, 2010; note: nearly all actives have a fitted effect of over 20% in size
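20 mM phosphate pH 7.0 + 0.01% (detergent screen) or 0.0001% Triton X-100; 5.3 nM AmpC reagent; cpd preinc 15 min RT; nitrocefin (800 uM stock) to start; A480 q20 s × 4 min; Activity was normalised to no-enzyme and no-compound control wells.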
LASV entry inh – qHTS for Inhibitors of binding or entry into cells for Lassa Virus; Lassa virus pseudotype entry inhibition, cell reporter; Potency, µM (series often up to 37.9 µM), hits mostly inhibitors; hit rate 1.2% among 300,000; AID 540256, 2011; calls by dose curve; tested in HEK293 cells; note: nearly all actives have a fitted effect of over 50% in size
A number is an active result; i = inactive; ? = inconclusive; nt = not tested or not shown; [ ] = dose if it differs, or a comment. Most compounds without a hit are left out; they make up all but 2.3% or so of the library. Unless noted, calls come from the whole dose curve; as a rule, active = well fitted curve in the direction sought with a large enough effect; inconclusive = small, poorly fitted or top-dose-only effect, or another doubt; inactive = no such curve, though single readings can be large; an effect the other way counts as inactive or inconclusive.

SMILES | Marburg entry inh | AMA1 RON2 block | AmpC detergent | AmpC inh no detg | LASV entry inh
Cc1ccc(/C=[N+](/C)[O-])cc1 | i | i | ? | i | i
COc1ccc(NC(=O)c2c(-c3ccccc3Cl)noc2C)c(OC)c1 | 14.6µM | i | ? | i | ?
CCc1ccc(Oc2nccc(-c3c(-c4ccc(F)cc4)ncn3C3CCNCC3)n2)cc1 | nt | nt | nt | nt | 11.2µM
Cc1ccc(N2C(=O)CC(Nc3ccc(Cl)c(S(=O)(=O)N(C)C)c3)C2=O)c(C)c1 (configuration not stated) | nt | i | i | 28µM | nt
CCCn1c(SCc2nc(-c3ccc(OC)c(OC)c3)no2)nnc1-c1ccccc1 | 5.6µM | nt | i | nt | i
CCN(CC)CCNC(=O)c1ccc2c(=O)n(C3CCCC3)c(=S)[nH]c2c1 | 8.2µM | i | i | i | ?
CCCC[C@]12Cc3ccccc3[C@H](O1)C1=C(O2)C(=O)c2ccccc2C1=O | nt | nt | i[22.9 µM] | i[11.4 µM] | nt
CC(C)(C)c1ccc(/C=N/NC(=O)c2ccccn2)cc1 | 3.16µM | i | i | i | ?
CCCn1c(SCc2nc(-c3cc(OC)ccc3OC)no2)nnc1-c1ccc(Cl)cc1 | i | nt | i | nt | i
O=c1[nH]c(O)c(/C=C2/C=CC(c3cc(Cl)ccc3Cl)=N2)c(=O)[nH]1 | ? | i | i | i | 13µM
CN(C)c1ccc(C(CNC(=O)c2ccc(C#N)cc2)c2c[nH]c3ccccc23)cc1 (configuration not stated) | ? | 14.1µM | i | i | ?
C=C(CO[C@@H]1C=C[C@@H](c2ccccc2)O[C@@H]1CO)c1ccccc1 | i | nt | nt | nt | nt
Cc1noc(C)c1CSc1ccccc1C(=O)N1CCN(c2ccccc2)CC1 | i | i | ? | i | 10µM
Cc1cc(NC(=O)COC(=O)c2c(C)nn(-c3ccccc3)c2C)no1 | ? | i | i | i | 18µM
CC(=O)OC[C@H]1O[C@H](C#Cc2ccccc2Cl)C=C[C@H]1OC(C)=O | i | nt | nt | nt | nt
O=S(=O)(Cc1cc(Sc2ccc(Cl)cc2)nc(-c2ccccc2)n1)c1ccccc1 | ? | i | i | i | i
O=C(Nc1ccc(-c2cn3ccccc3n2)cc1)c1cccs1 | 15µM | i | i | 28µM | ?
O=C(/C=C/c1ccc(Cl)cc1Cl)Nc1cccc(S(=O)(=O)NC2=NCCC2)c1 | 13µM | i | i | i | 15µM
NS(=O)(=O)c1cccc(NC(=O)COC(=O)/C(=C/c2cccs2)c2cccs2)c1 | ? | i | i | i | i
O=C(Nc1ccc(C(=O)OCc2cc(=O)n3nc(C4CC4)sc3n2)cc1)c1cccc(F)c1 | nt | nt | i | nt | i
CCN(CC)c1ccc(/C=N/NC(=O)CNC(=O)C2COc3ccccc3O2)c(O)c1 (configuration not stated) | 4.5µM | i | i | i | 11µM
Cc1ccc(C=C2C(Cl)=C(Cl)C(Cl)=C2Cl)cc1 | i | ? | i | 16µM | i
CCOC(=O)Nc1ccc(NS(=O)(=O)c2ccc(C)cc2)cc1 | i | i | i | i | 12µM
CC(C)CO/N=C1\C[C@@H](O)[C@@H](O)[C@@H]2[C@@H]3C(=O)N(C4CCCCC4)C(=O)[C@@H]3CC[C@@H]12 | i | nt | nt | nt | nt
CCCC(=O)N1CCc2cc(OC)c(OC)cc2C1c1cc2cc3c(cc2[nH]c1=O)OCO3 (configuration not stated) | ? | i | nt | nt | i
SMILES | Marburg entry inh | AMA1 RON2 block | AmpC detergent | AmpC inh no detg | LASV entry inh
CCN(CC)c1ccc(/C=N/NC(=O)c2cccc(S(=O)(=O)N3CCOCC3)c2)c(O)c1 | ? | i | ? | i | ?
CC(C)Cc1nn2c(=O)cc(COC(=O)c3ccc(NC(=O)C4CCCCC4)cc3)nc2s1 | nt | nt | i | nt | i
COC(=O)c1ccc(-c2nc3cc(Cl)c(N)cc3s2)cc1 | 0.5µM | i | i | i | ?
COc1ccc(CNC(=O)C(c2ccc(C)o2)N(Cc2cccs2)C(=O)Cc2cccs2)cc1 (configuration not stated) | ? | i | i | i | 11µM
CCC(=O)N(Cc1cccs1)[C@@H]1CCOC(C)(C)C1 | i | nt | nt | nt | nt
COc1ccc(CC(=O)Nc2ccc(-c3cn4ccccc4n3)cc2)cc1 | i | i | i | i | ?
Cc1ccc(NC(=O)CN2C(=O)S/C(=C/c3ccc(O)c([N+](=O)[O-])c3)C2=O)cc1C | i | i | 50.1µM | i | i
O=C(/C=C/c1ccccc1Cl)Nc1cccc(S(=O)(=O)NC2=NCCCCC2)c1 | ? | i | i | i | i
O=[N+]([O-])c1ccccc1-c1ccc(C(=S)N2CCCC2)o1 | ? | i | i | i | i
